# Compounds with a hit are over-represented: about 11% of the library has one in this group of screens.
# G9a inh = G9a (human) methyltransferase inhibition | 350,000 tested, 8.8% active | Q96KQ7 | Potency, µM (highest dose often 102 µM), for inactives: at the highest dose activity, negative = inhibition, most hits filed as inhibitors | AID 504332 | G9a H3K9 monomethylation, AlphaScreen, 2 h; note: potency is the fitted concentration of half-maximal effect; nearly all actives have a fitted effect of over 75% in size
# Target sequence (Q96KQ7 913-1193 limits assumed): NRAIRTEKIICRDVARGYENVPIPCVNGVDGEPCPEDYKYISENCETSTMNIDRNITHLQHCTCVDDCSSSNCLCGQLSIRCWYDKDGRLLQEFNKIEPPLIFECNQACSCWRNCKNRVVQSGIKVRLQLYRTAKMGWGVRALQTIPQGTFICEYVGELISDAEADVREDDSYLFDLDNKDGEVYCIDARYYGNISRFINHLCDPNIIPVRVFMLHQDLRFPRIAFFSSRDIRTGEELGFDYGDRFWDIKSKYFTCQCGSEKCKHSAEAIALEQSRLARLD
#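 Using a bead-based AlphaScreen, monomethylated H3K9 product from 2 h room-temperature reactions (G9a 20 nM, peptide 500 nM, SAM 20 uM) was detected with 0.5 ug/mL rabbit anti-H3K9me1 antibody.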
# Coupling enz = counter-screen for Giardia aldolase inhibitors: coupling enzyme system. coupling enzyme system counterscreen, AmpLite Red fluorescence. activity change, negative = inhibition, % at 58.2 µM, hits read low. 290,000 tested, 0.67% active. AID 2472; in the data active = activity change below about -30%
#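 Compounds tested against the coupling enzymes alone at 57.5 uM final; readout was AmpLite Red fluorescence (525/598 nm) after 20 min at RT.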
# Tau fibril ThT = tau fibrillization inhibition (ThT binding); 270,000 tested, 2.1% active; recombinant tau K18 P301L, heparin-induced fibrillization, ThT fluorescence; Potency, µM (series often up to 57.4 µM), without a hit: at the top dose activity, negative = inhibition, hits mostly inhibitors; note: potency is the fitted concentration of half-maximal effect; nearly all actives have a fitted effect of over 55% in size
# Target sequence (P10636 561-689 P618L limits assumed): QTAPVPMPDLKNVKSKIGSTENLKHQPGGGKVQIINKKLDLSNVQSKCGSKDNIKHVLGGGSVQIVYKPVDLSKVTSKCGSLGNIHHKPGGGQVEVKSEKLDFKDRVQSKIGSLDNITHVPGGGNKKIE
#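 Fibril formation assay: tau K18 P301L at 15 uM with trace Alexa 594 label, heparin inducer 20 uM, pH 7 sodium acetate buffer, 37 C for 6 hr; endpoint ThT signal.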
# Tau fluor counter = counter-screen for tau fibril formation inhibitors; tau K18 P301L Alexa594 fluorescence, heparin fibrillization; Potency, µM (series often up to 57.7 µM), for inactives: at the top dose activity change, negative = decrease; 280,000 tested, 0.93% active; note: potency is the fitted concentration of half-maximal effect; nearly all actives have a fitted effect of over 55% in size
#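 Human tau K18 P301L (15 uM unlabeled, 0.24 uM Alexa 594-labeled) in 100 mM sodium acetate pH 7 with 20 uM heparin, 6 hr at 37 C. ThT 30 uM added, 1 hr ambient; Alexa 594 FP and total fluorescence read at 555/632 nm.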
# Tau FP inhib = blocks human tau fibril formation measured by polarization; Potency, µM (top dose mostly 57.7 µM), without a hit: top-dose activity, negative = inhibition, actives largely listed as inhibitors; P10636; 280,000 tested, 0.39% active; K18 P301L tau heparin fibrillization, Alexa594 FP, 6 h; note: potency is the fitted concentration of half-maximal effect; nearly all actives have a fitted effect of over 55% in size
#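 Quantitative HTS format: compounds meet 15 uM recombinant K18 P301L tau and Alexa 594-tau tracer in 100 mM sodium acetate pH 7; 20 uM heparin triggers fibrillization at 37 C over 6 hr; FP gives the signal.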
# Sfp PPTase inh = blocks B. subtilis Sfp PPTase activity | Q9F4F7 | Biochemical Sfp PPTase activity, qHTS | Potency, µM, inactives show largest response in the series, negative = inhibition, usual class: inhibitors | AID 1490 | 310,000 tested, 3.5% active;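 note: the enzyme is Sfp with the accession as filed and its product quenches rhodamine fluorescence; potency is the fitted concentration of half-maximal effect; 0% = enzyme reaction without inhibitor and -100% = no enzyme wells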
#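 After 15 min at room temperature with compound, 15 nM Sfp received 5 uM rhodamine-CoA plus 12.5 uM BHQ-2-ybbR (50 mM Hepes pH 7.6, 10 mM MgCl2). Rate came from the fluorescence difference over 30 min, ex 525/em 598 nm.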
# * hit, by the source's call; ? = inconclusive; . = not tested or not shown; [ ] = remark or other dose. Unless noted, calls come from the whole dose curve; as a rule, active = well fitted curve in the direction sought with a large enough effect; inconclusive = small, poorly fitted or top-dose-only effect, or another doubt; inactive = no such curve, though single readings can be large; an effect the other way counts as inactive or inconclusive. Unless noted, % is set by controls: 0 for no effect and ±100 for the full control effect.
SMILES,G9a inh,Coupling enz,Tau fibril ThT,Tau fluor counter,Tau FP inhib,Sfp PPTase inh
CC(NC(=O)COc1ccc(/C=N/NS(=O)(=O)c2ccccc2)cc1)c1ccccc1 (stereo not drawn),50µM*,-5,-6%,-2%,4%,8%
CCOc1ccccc1N1CSC2=C(C#N)C(c3c(OC)ccc4ccccc34)CC(=O)N2C1 (stereo not drawn),0.56µM*,-49*,4µM*,?,10µM*,3.2µM*
Cc1nc(Nc2nc3ccccc3o2)nc(C)c1C,4%,1,?,3%,10%,8%
Cc1ccc(Cn2c(=N)n(CC(=O)c3ccccc3)c3ccccc32)cc1,.,-4,?,-18%,5%,?
COc1cc(CN2CCN(c3ccccc3F)CC2)cc(OC)c1O,?,-2,-17%,-8%,1%,-4%
Cc1cc(=O)c(C(=O)O)cn1-c1ccc(C(C)C)cc1,45µM*,3,-2%,5%,-2%,14%
O=C(COc1ccccc1C(=O)N/N=C\c1ccc(O)c(O)c1)N/N=C/c1ccc(O)c(O)c1,?,-3,13µM*,?,10%,?
Cc1ccc(C(=O)O)cc1NC(=S)NC(=O)c1ccc(COc2ccccc2)cc1,.,.,.,.,.,50µM*
CC(C)(C)NC(=O)C(Cc1ccccc1)N1C(=O)c2ccccc2C1=O (stereo not drawn),-6%,2,.,.,.,13%
O=C1NC(=S)N/C1=C\c1cccc([N+](=O)[O-])c1,50µM*,4,?,-22%,6%,56µM*
CC(C)C(OC(=O)c1cccs1)C(=O)NCc1ccco1 (stereo not drawn),0%[12.7 µM],-1,-7%,3%,-3%,-23%
COc1cccc(CNC(=O)c2cc(-c3ccc(Cl)cc3)n[nH]2)c1,16%[59 µM],.,?,-12%,?,.
COc1ccc(N2CCN(C(=O)Cn3cnc4sc(C)c(S(=O)(=O)N5CCC(C)CC5)c4c3=O)CC2)cc1,?,.,?,?,15%,.
N#C/C(=C(/O)COC(=O)c1ccc(C#N)cc1)c1nc2ccccc2s1,?,12,?,?,3%,50µM*
O=C(O)c1cc(-c2ccccc2)nn1Cc1ccccc1,-20%[59 µM],.,0%,2%,8%,.
O=C(Nc1ccc2nc(-c3ccco3)c(-c3ccco3)nc2c1)N1CCCCCC1,5µM*,-37*,7.1µM*,8.9µM*[quencher],14µM*,14µM*
COC(=O)c1ccc(/C=N/N2CCN(Cc3ccccc3)CC2)cc1,?,2,-13%,-8%,5%,?
COC(=O)c1ccc(CSc2nc3ccc(S(=O)(=O)N4CCOCC4)cc3[nH]2)cc1,14µM*,-5,3%,?,-17%,1%
CC12CC(c3ccccc3O1)N(C(=O)c1ccco1)C(=S)N2c1ccccc1 (stereo not drawn),40µM*,-1,-11%,-14%,8%,-7%
O=C(Nc1ccc2c(c1)OCO2)Nc1ccccn1,?,2,-4%,-6%,7%,5%
CCc1ccc(-c2nc(CS(=O)CC(=O)NCc3ccccc3)c(C)o2)cc1 (stereo not drawn),28µM*,.,.,.,.,-5%
COc1cccc(-c2ccc3ncnc(NCc4ccc(OC)cc4OC)c3c2)c1,-6%[0.501 µM],0,.,.,.,-2%
[O-]/C(=C(\C(=S)NCc1ccccc1)[n+]1ccccc1)c1ccc(Cl)s1,25µM*,2,?,-20%,-8%,-36%
